DT40 TDP1 CPT: qHTS for Inhibitors of human tyrosyl-DNA phosphodiesterase 1 (TDP1): qHTS in cells in presence of CPT; chicken DT40 Tdp1-/-;hTDP1 cells + 20 nM CPT, ATP luminescence, 48 h; Potency, µM (series often up to 46.2 µM), hits mostly inhibitors; actives 12% (n = 420,000); further: nearly all actives have a fitted effect of over 55% in size
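Cell growth measured by CellTiter-Glo luminescence after a minimum 48 h, 37 C compound exposure with 20 nM CPT in Tdp1-knockout DT40 cells stably expressing hTDP1, seeded 400/well; qHTS titration format.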
TDP1 block: qHTS Assay for Inhibitors of Tyrosyl-DNA Phosphodiesterase (TDP1); Potency, µM (highest dose often 130 µM), hits mostly inhibitors; actives 0.28% (n = 350,000); recombinant TDP1, AlphaScreen DNA substrate cleavage; Tyrosyl-DNA phosphodiesterase 1 (Homo sapiens), Q9NUW8; AID 485290, 2010; further: nearly all actives have a fitted effect of over 40% in size
Target sequence (Q9NUW8 whole entry, looked up): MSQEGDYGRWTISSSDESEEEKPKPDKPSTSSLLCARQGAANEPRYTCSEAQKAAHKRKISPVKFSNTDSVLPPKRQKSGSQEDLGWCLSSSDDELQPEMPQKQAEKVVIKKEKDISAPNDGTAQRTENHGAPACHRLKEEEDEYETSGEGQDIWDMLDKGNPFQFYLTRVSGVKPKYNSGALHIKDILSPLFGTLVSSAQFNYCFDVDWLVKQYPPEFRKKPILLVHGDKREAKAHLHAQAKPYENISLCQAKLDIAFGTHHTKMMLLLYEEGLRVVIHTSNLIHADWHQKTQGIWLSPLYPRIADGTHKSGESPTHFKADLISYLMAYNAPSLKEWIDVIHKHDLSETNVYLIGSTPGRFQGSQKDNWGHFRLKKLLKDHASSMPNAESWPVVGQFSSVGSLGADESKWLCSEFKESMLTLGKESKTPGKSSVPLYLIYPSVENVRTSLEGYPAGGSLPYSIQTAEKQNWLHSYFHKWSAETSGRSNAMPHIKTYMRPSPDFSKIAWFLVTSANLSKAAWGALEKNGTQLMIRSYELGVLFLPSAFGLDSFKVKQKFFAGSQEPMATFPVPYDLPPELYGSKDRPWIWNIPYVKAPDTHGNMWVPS
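Recombinant E. coli-expressed Tdp1 (1 nM) preincubated with compound 15 min at RT, then 5'-biotin/3'-phosphotyrosine-FITC DNA substrate (15 nM) added for 5 min. AlphaScreen beads (10 ug/ml) added, 10 min RT; tyrosine-FITC cleavage read as signal loss.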
TDP1 cell noCPT: qHTS for Inhibitors of human tyrosyl-DNA phosphodiesterase 1 (TDP1): qHTS in cells in absence of CPT. actives 15% (n = 420,000). AID 686978, 2013. Potency, µM (top dose mostly 46.2 µM), actives largely listed as inhibitors. DT40 Tdp1-/- hTDP1 cells, no CPT, ATP luminescence, 48 h; further: nearly all actives have a fitted effect of over 55% in size
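DT40 Tdp1-/-;hTDP1 cells, no CPT (DMSO vehicle only), 400 cells/well; compounds pin-transferred; ≥48 hr, 37 °C; CellTiter-Glo 30 min RT dark, luminescence read.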
miR-21 reporter: qHTS Assay for Modulators of miRNAs and/orActivators of miR-21; 340,000 tested, under 10 active; Potency, µM (series often up to 38.3 µM), hits mostly activators; HeLa miR-21 FLuc reporter, luciferase, 48 h; AID 2288, 2010;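 further: miR-21 action dims this reporter so a rising signal means less miR-21 action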
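HeLa miR-21-FLuc reporter line, endogenous miR-21; 2000 cells/well in DMEM/10% FBS; compound titration up to ~40uM final, 48 h, 37 degree Celsius; luciferase detection reagent, 15 min lysis, CCD luminescence.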
uPA surface inh: qHTS for Inhibitors of Cell Surface uPA Generation. cell surface uPA generation assay, qHTS. Potency, µM (highest dose often 38.3 µM), most hits filed as inhibitors. actives 0.31% (n = 330,000). AID 540303, 2011; active means well fitted inhibition curve with a large enough effect; inconclusive means small, poorly fitted or top-dose-only effect; inactive means no such curve, though single readings can be large or run the other way; tested in mouse RAW 264.7 cells; further: nearly all actives have a fitted effect of over 55% in size
Of the large screens only hits and unclear results are named; the others gave an inactive call. Only some compounds are listed: those with a hit (about 16% of all), similar ones and a draw of the others. Unless noted, the call rests on the fitted dose curve; in most records, active means well fitted curve in the direction sought with a large enough effect; inconclusive means small, poorly fitted or top-dose-only effect, or another doubt; inactive means no such curve, though single readings can be large; an effect the other way counts as inactive or inconclusive.

O=C(Cc1csc(NC(=O)c2ccccc2)n1)NO	DT40 TDP1 CPT inconclusive
O=C(COC(=O)c1n[nH]c(=O)c2ccccc12)c1ccccc1	TDP1 cell noCPT inconclusive
CCn1c(C)c(C)c2cc(C(=O)N3CCCC3)ccc21	none
Cc1ccc(NC(=O)CSc2nnc3c(n2)[nH]c2ccccc23)cc1	none
CN(C)C(=O)c1ccc(NC(=O)c2cccc(S(=O)(=O)N3CCCCCC3)c2)cc1	TDP1 cell noCPT inconclusive (no result: miR-21 reporter)
O=c1cc(CSc2nnc(C3CC3)n2Cc2ccccc2)nc2sccn12	none
O=C(Nc1cccc2ccccc12)NC1CCCc2ccccc21 (stereo not drawn)	none
COc1ccc(-c2csc(NC(C)c3nc4cc(C(F)(F)F)ccc4n3CCOCCO)n2)cc1 (stereo not drawn)	DT40 TDP1 CPT 16µM, TDP1 cell noCPT 18µM (no result: TDP1 block, miR-21 reporter)
COc1ccc(C(c2nnnn2Cc2ccccc2)N2CCN(c3nc4ccccc4s3)CC2)cc1OC (stereo not drawn)	DT40 TDP1 CPT inconclusive, TDP1 cell noCPT 18.4µM
C=C(C)Cn1c2ccc(NC(=O)CCOCC)cc2c(=O)n1C	none (no result: TDP1 block, miR-21 reporter, uPA surface inh)
Cc1cc(C(C)(C)C)cc(S(=O)(=O)Nc2cccc(C(=O)O)c2)c1C	none
S=C(NCCCCN(Cc1ccc(Cl)cc1)c1ccc(Br)cn1)NCCCc1cnc[nH]1	DT40 TDP1 CPT 7.1µM (no result: TDP1 block, miR-21 reporter, uPA surface inh)
Cc1cccc(C(=O)Nc2cccc(OCc3cc(=O)n4c(C)csc4n3)c2)c1	DT40 TDP1 CPT inconclusive, TDP1 cell noCPT inconclusive (no result: uPA surface inh)
COc1ccc(OC)c(C2CC(=O)c3c([nH]c(C(=O)OC(C)C)c3C)C2)c1 (stereo not drawn)	DT40 TDP1 CPT 0.82µM, TDP1 cell noCPT 0.82µM, uPA surface inh inconclusive
CC1Cc2ccccc2N1C(=O)CCN1C(=O)C2C3C=CC(C3)C2C1=O (stereo not drawn)	none
O=C(OCc1cc(=O)n2nc(C3CC3)sc2n1)c1cccc(NC(=O)c2ccccc2Cl)c1	DT40 TDP1 CPT 21µM, TDP1 cell noCPT 21µM (no result: uPA surface inh)
O=C(Nc1ccccc1)N1CC=C(c2ccc(F)cc2)CC1	DT40 TDP1 CPT inconclusive, TDP1 cell noCPT 13µM
O=C(CN(c1ccc(Cl)cc1)S(=O)(=O)c1ccccc1)N1CCN(c2ccccc2)CC1	DT40 TDP1 CPT inconclusive, TDP1 cell noCPT inconclusive
CC(C)CN(C(=O)COC(=O)C1CC1)c1c(N)n(Cc2ccccc2)c(=O)[nH]c1=O	none (no result: TDP1 block, miR-21 reporter)
COc1cc(C2CC(=O)c3c([nH]c(C(=O)OCc4ccc(C)cc4)c3C)C2)cc(OC)c1OC (stereo not drawn)	DT40 TDP1 CPT 1.5µM, TDP1 cell noCPT 0.92µM (no result: uPA surface inh)
COc1ccccc1CN1CCNC(=O)C1CC(=O)NCCCN1CCCC1=O (stereo not drawn)	none
O=C(C[n+]1cccc(C(=O)Nc2ccccc2)c1)c1ccc(Cl)cc1	DT40 TDP1 CPT inconclusive, TDP1 cell noCPT 16.4µM (no result: TDP1 block, miR-21 reporter, uPA surface inh)
COc1ccc2[nH]c3c(c2c1)CCN1C(=O)C(CC(=O)NCc2ccco2)C[C@H](C(=O)N2CCCCC2)[C@@]31C (stereo partly drawn)	TDP1 cell noCPT inconclusive, uPA surface inh inconclusive (no result: miR-21 reporter)
CC(C)N1CCc2c(sc(NC(=O)CCS(=O)(=O)c3ccccc3)c2C#N)C1	DT40 TDP1 CPT inconclusive, TDP1 cell noCPT 26µM
CN(Cc1ccccc1)c1ccc(C(CC(N)=O)NC(=O)c2ccccc2)cc1[N+](=O)[O-] (stereo not drawn)	DT40 TDP1 CPT 23.1µM, TDP1 cell noCPT 16.4µM (no result: TDP1 block)
COc1ccc(NC(=O)CSc2ccc3nc(-c4ccccc4)cn3n2)cc1OC	none (no result: uPA surface inh)
COc1cc(CCC(=O)Nc2ncc(C)s2)cc(OC)c1OC	none
O=C(NC1CCCCC1)c1cc(C2CC2)nn1-c1ccccc1	DT40 TDP1 CPT 16µM, TDP1 cell noCPT 16µM (no result: miR-21 reporter)
NS(=O)(=O)c1ccc(CCNC(=O)CCCOc2ccccc2)cc1	TDP1 cell noCPT inconclusive
CC1=CC2=NC(=O)/C(=C\c3ccc(-c4cccc(Cl)c4)o3)C(=N)N2O1	DT40 TDP1 CPT 4.6µM, TDP1 cell noCPT 2.6µM
CN(Cc1ccc(OC(F)F)cc1)C(=O)/C=C/c1ccc(S(=O)(=O)N2CCOCC2)cc1	DT40 TDP1 CPT 18.4µM, TDP1 cell noCPT inconclusive (no result: miR-21 reporter)
O=[N+]([O-])c1cccc(/C=N/Nc2nnc(-c3ccccc3)c(-c3ccccc3)n2)c1	DT40 TDP1 CPT 9.2µM, TDP1 cell noCPT 9.2µM
COc1cccc(/C=N/n2c(CO)nc3ccccc32)c1OC	none (no result: uPA surface inh)
O=C(CN1CCN(CC(=O)c2ccc(Cl)cc2)CC1)c1ccc(Cl)cc1	none (no result: TDP1 block, miR-21 reporter)
O=C(CC1(O)C(=O)N(Cc2ccccc2)c2ccccc21)c1ccncc1 (stereo not drawn)	DT40 TDP1 CPT 3.7µM, TDP1 cell noCPT 3.7µM
COc1cc(C(=O)Nc2cccc(OCc3cc(=O)n4c(C)csc4n3)c2)cc(OC)c1OC	DT40 TDP1 CPT 20.6µM, TDP1 cell noCPT 14.6µM (no result: uPA surface inh)
Oc1cccc(Nc2nc(-c3ccccc3Cl)nc3ccccc23)c1	DT40 TDP1 CPT 16µM, TDP1 cell noCPT 13µM (no result: TDP1 block)
COc1cc(OC)c(OC)cc1CN1CCc2nc(N3CCN(C)CC3)ncc2C1	none (no result: uPA surface inh)
COc1ccc(S(=O)(=O)N2CCCC2CNC(=O)C(=O)NCc2ccc3c(c2)OCO3)cc1 (stereo not drawn)	TDP1 cell noCPT inconclusive (no result: miR-21 reporter)
CCCn1c(SCN2C(=O)c3ccccc3C2=O)nc2cc(Cl)ccc2c1=O	DT40 TDP1 CPT 21µM, TDP1 cell noCPT 23µM
Cc1ccc(NC(=O)COc2ccccc2)c(NC(=O)c2ccccc2C)c1	DT40 TDP1 CPT inconclusive, TDP1 cell noCPT 20.6µM (no result: TDP1 block, miR-21 reporter)
Cc1ccc(C)c(Cn2nnc3c(=O)[nH]c(C4CCN(C(=O)c5ccco5)CC4)nc32)c1	DT40 TDP1 CPT 21µM, TDP1 cell noCPT inconclusive
OCCC1CN(CCCc2ccccc2)CCN1CCc1ccccc1 (stereo not drawn)	DT40 TDP1 CPT inconclusive, TDP1 cell noCPT inconclusive (no result: TDP1 block)
O=C(CSc1nnc(COc2ccc(F)cc2)o1)N1c2ccccc2CCc2ccccc21	DT40 TDP1 CPT inconclusive, TDP1 cell noCPT 16µM
CCn1c(N2CCN(CC(=O)Nc3cccc(C)c3C)CC2)nc2ccccc21	TDP1 cell noCPT 21µM
CN(c1ccccc1)S(=O)(=O)c1cccc(C(=O)NCCc2c[nH]c3ccccc23)c1	DT40 TDP1 CPT 15µM, TDP1 cell noCPT inconclusive (no result: TDP1 block, miR-21 reporter)
CC(C)c1ccc(NC(=O)CN2C(=O)COc3ccc(S(=O)(=O)N4CCOCC4)cc32)cc1	none
C/C(=N\NC(=O)CSc1nc2ccccc2s1)c1ccco1	DT40 TDP1 CPT inconclusive, TDP1 cell noCPT inconclusive
CC(C)(C)c1cc(Cl)ccc1OCCn1ccnc1	TDP1 cell noCPT inconclusive
COc1ccc(/C=N/Nc2nc(-c3cccnc3)nc3ccccc23)c(OC)c1	DT40 TDP1 CPT inconclusive, TDP1 cell noCPT inconclusive
CCOc1ccc(NC(=O)C(=O)NCC(c2cccnc2)N2CCc3ccccc32)cc1 (stereo not drawn)	DT40 TDP1 CPT 4.11µM, TDP1 cell noCPT 3.66µM (no result: uPA surface inh)
CCC1(C)Cc2ccccc2-c2nc(NCCCO)n(-c3ccccc3)c(=O)c21 (stereo not drawn)	DT40 TDP1 CPT 2.1µM, TDP1 cell noCPT 4.1µM
COc1cccc(/C=C/C(=O)OCC(=O)c2c[nH]c3ccccc23)c1	none (no result: miR-21 reporter)
C=CCNC(=O)C(C#N)c1nc2ccccc2nc1N1CCN(Cc2ccccc2)CC1 (stereo not drawn)	none
COc1cc(C2=NOC(C(=O)NCc3ccco3)C2)cc(OC)c1OC (stereo not drawn)	DT40 TDP1 CPT 4.1µM, TDP1 cell noCPT 3.3µM (no result: uPA surface inh)
COC(=O)c1ccc(Oc2cc(C)nc(SC)n2)cc1	DT40 TDP1 CPT 4.1µM, TDP1 cell noCPT 2.9µM

Screening data from PubChem.
